The list is not random: actives were taken first. Their share in the collection is about 2.8%.
HEK293 tox: cytotoxicity counter-screen for GLP-1 receptor inverse agonists. HEK293 cAMP-luciferase reporter cells, luminescence, 24 h. Potency, µM (doses to about 38.3 µM), inactives show at the highest dose activity change, negative = inhibition, usual class: inhibitors. 410,000 compounds, 0.13% hits;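 also: loss of luciferase light is scored as toxicity; % is scaled to controls: 0 for no effect and ±100 for the full control effect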
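A 23 nL compound transfer followed 12 hours of cell culture at 37 deg C; exposure then lasted 24 hr. Luciferase assay detection reagent was dispensed and plates read for luminescence after a 12 min room-temperature wait.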
Mito fusion act: inhibitors of mitochondrial division or activators of mitochondrial fusion; S. cerevisiae fusion-defective mutant growth rescue, CellTiterGlo 48 h; AID 485298; 320,000 compounds, 0.23% hits; Potency, µM (series often up to 46.1 µM), for inactives: at the highest dose growth rescue (activation), hits mostly activators; also: % of control where 0% means no effect; nearly all actives have a fitted effect of over 45% in size
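Luminescent cell viability in 1536-well qHTS format served as the measure of rescued growth in ts fusion-mutant S. cerevisiae cultured on non-fermentable YPEG for 48 hours at 37C.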
GLP1R inv ag: inverse agonists of human GLP-1 receptor; P43220; HEK293 GLP-1R CRE-luciferase, luminescence, 24 h; GLP-1R form is constitutively active; Potency, µM (doses to about 38.3 µM), for the others: top-dose activity change, negative = inhibition, actives largely listed as inhibitors; 410,000 compounds, 1.6% hits; AID 624417; also: % is scaled to controls: 0 for no effect and ±100 for the full control effect; nearly all actives have a fitted effect of over 55% in size
Target sequence (P43220 whole entry, looked up): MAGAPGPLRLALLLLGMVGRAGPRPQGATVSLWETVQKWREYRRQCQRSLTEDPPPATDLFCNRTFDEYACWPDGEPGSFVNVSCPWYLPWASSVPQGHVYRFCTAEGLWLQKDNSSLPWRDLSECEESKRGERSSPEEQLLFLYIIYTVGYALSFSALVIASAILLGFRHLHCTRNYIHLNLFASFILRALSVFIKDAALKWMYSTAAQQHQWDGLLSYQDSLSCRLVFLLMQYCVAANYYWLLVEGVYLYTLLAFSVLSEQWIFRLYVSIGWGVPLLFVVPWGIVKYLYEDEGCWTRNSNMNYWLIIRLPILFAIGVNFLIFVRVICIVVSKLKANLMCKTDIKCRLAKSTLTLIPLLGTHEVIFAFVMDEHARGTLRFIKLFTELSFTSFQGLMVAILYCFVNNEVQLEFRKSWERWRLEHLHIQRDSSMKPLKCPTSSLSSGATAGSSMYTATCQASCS
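Inverse agonism was detected as reduced cAMP-driven luciferase luminescence after 24 h compound treatment. The cells were HEK293 clones expressing constitutively active human GLP-1R with the reporter. Reporter-only and GPR119 cell lines served as counterscreen controls.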
BRCA1 expr up: increases BRCA1 expression. MCF7-BRCA1-FFLuc reporter, luminescence, 48 h; response scale: scaled: vehicle 0%, 10 µM genistein 100%. Potency, µM (top dose mostly 46.1 µM), inactives show top-dose activation, usual class: activators. 380,000 compounds, 1.1% hits; also: nearly all actives have a fitted effect of over 80% in size
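MCF7 cells carrying a BRCA1-firefly luciferase reporter (2000 cells/well, phenol-red free MEM) were attached for 2 h at 37 °C, then given compounds for 48 h. Luminescence was read 15 min after luciferase reagent; activity normalized to genistein (10 microM) and DMSO.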
GLP1R ag: agonists of human GLP-1 receptor; P43220; HEK293 GLP-1R CRE-luciferase, luminescence, 4-6 h; cells express a hypersensitive GLP-1R form; Potency, µM (doses to about 45.6 µM), without a hit: top-dose activation, usual class: activators; 380,000 compounds, 0.007% hits; also: % of control where 0% means no effect
* marks the source's active call; other numbers are inactive results; i = inactive; ? = inconclusive; / = not tested or not shown. Calls follow the shape of the dose curve; as a rule, active = well fitted curve in the direction sought with a large enough effect; inconclusive = small, poorly fitted or top-dose-only effect, or another doubt; inactive = no such curve, though single readings can be large; an effect the other way counts as inactive or inconclusive. Potency is read from the fitted curve at half-maximal effect.

SMILES | HEK293 tox | Mito fusion act | GLP1R inv ag | BRCA1 expr up | GLP1R ag
Cc1noc(C)c1CSc1ccc2ccccc2n1 | -4% | 16% | -4% | 0% | 4%
CC(C)N1C(=O)CCC1C(=O)NCc1ccc(F)cc1Cl (centres undefined) | -15% | 4% | 8% | 1% | -3%
Cc1oc(C(C)(C)C)cc1C(=O)N1CCN(c2ccc(C(F)(F)F)cn2)CC1 | -6% | 8% | ? | -28% | 0%
CCOC(=O)C1(CCOc2ccccc2)CCN(Cc2cccc(-n3cccn3)c2)CC1 | -12% | -3% | 5µM* | -35% | -4%
CCNc1nc(-c2ccc(Cl)cc2)cs1 | 3% | -8% | ? | 2.8µM* | -1%
S=C(NCCc1ccccc1)NC1CCCCCC1 | 12% | 6% | ? | ? | 3%
Cc1ccccc1NC(=O)COc1ccc2c(c1)OC(C)(C)CC2=O | 1% | -1% | 1% | ? | 6%
CCC(=O)Nc1ccc(NC(=O)c2ccco2)cc1 | 3% | -1% | -5% | 2.5µM* | -4%
COc1cc(/C=N/NC(=O)c2ccccn2)ccc1OC(=O)c1ccc(Br)cc1 | -1% | 5% | 6% | 56% | -3%
CC1CCCN(C(=O)c2ccc(NS(=O)(=O)c3ccc4[nH]c(=O)[nH]c4c3)cc2)C1 (centres undefined) | -6% | -3% | 3% | 9% | -7%
CCC(C)NC(=O)/C=C/c1cccs1 (centres undefined) | 3% | -1% | 35% | 2% | 2%
Cc1cc(NC(=O)CN2C(=O)NC3(CCCCCC3)C2=O)ccc1Br | -16% | 4% | 10µM* | -27% | 21%
Cc1nc(N)nc(N/N=C/c2ccccc2)n1 | 5% | 0% | 14% | 32% | -2%
CCCCCOc1ccc(NS(C)(=O)=O)cc1 | 4% | -2% | -7% | 11µM* | -1%
CCCCCNC1=CC(=O)CC(c2ccccc2)C1 (centres undefined) | ? | -6% | -10% | -52% | 0%
Cc1ccc(-n2ncc3c(NC4CCCCCC4)ncnc32)cc1Cl | -3% | / | ? | / | /
CCCNC(=O)c1cc(Cl)c(NC(=O)C2=CSCCO2)cc1OC | -15% | 3% | 15% | 7.9µM* | 4%
CSc1ccc(-c2nnn(Cc3ccc(Br)cc3)n2)cc1 | 4% | 1% | ? | 60% | 4%
COc1cccc(NC(=O)n2nc(N)cc2-c2ccc(Cl)cc2)c1 | ? | 12% | 10µM* | -37% | -2%
Cc1nc(-c2ccc(C)c(S(=O)(=O)N3CCC(C(=O)Nc4ccc(Cl)cc4)CC3)c2)no1 | -20% | / | 10µM* | / | /
COc1ccc(C(=O)CC(=O)c2ccccc2)cc1 | 5% | / | -13% | 7.9µM* | 10%
Cc1ccc(-c2nc(C(=O)NCC3CCCO3)cc3c2[nH]c2ccccc23)cc1 (centres undefined) | ? | 1% | ? | -72% | -5%
Cc1cc(NC(=O)c2cccc(Cl)c2)n[nH]1 | -29% | 10% | 1% | 4µM* | -6%
CC(=O)c1ccc(Nc2cc(C)nc3c(C)cc(C)cc23)cc1 | ? | 3% | 8.9µM* | -35% | 16%
CCOC(=O)C1=CCC(c2cccc3ccccc23)N(S(=O)(=O)c2ccc(C)cc2)C1 (centres undefined) | 5% | / | ? | -22% | -1%
SMILES | HEK293 tox | Mito fusion act | GLP1R inv ag | BRCA1 expr up | GLP1R ag
Cc1ccccc1Nc1c(C)c(C)nc2ncnn12 | -4% | 0% | 94% | -18% | 21%
CN(c1ccccc1)S(=O)(=O)c1cccc(NC(=O)COc2cccc([N+](=O)[O-])c2)c1 | -7% | 13% | 10µM* | -24% | -1%
Cc1ccc(CN(Cc2ccco2)C(=O)c2cccc(C)c2)cc1 | 1% | / | 11µM* | / | /
O=C(NC(=S)Nc1nc(-c2cccc3ccccc23)cs1)c1cc2ccccc2o1 | -4% | 1% | 6% | -14% | -1%
Cn1c(Cl)nc2ccccc21 | -11% | -4% | 0% | -52% | -4%
O=C(CSc1nc2ccccc2o1)N1c2ccccc2Sc2ccccc21 | 23% | 13µM* | ? | -57% | -2%
Cc1cccc(CC(=O)NCCn2c(C)cc3ccccc32)c1 | -21% | 17% | ? | -9% | 3%
COc1cccc(/C=C(/C(=O)OCC(N)=O)c2ccccc2)c1 | 8% | 4% | ? | 0% | 8%
O=[N+]([O-])c1ccc(NCCCNS(=O)(=O)c2ccc(Cl)cc2)c(Cl)c1 | 10% | 7% | 11µM* | -2% | -2%
N/C(CC(=O)NC1CCCCC1)=N\OCC(=O)Nc1ccc(Cl)c(Cl)c1 | 6% | 0% | 22µM* | -15% | 10%
COc1ccc(C(CNC(=O)c2cc3c(s2)CCC(C)C3)N2CCCC2)cc1 (centres undefined) | ? | 6% | ? | -15% | 6%
O=C(NCc1cccnc1)C(=O)NCC1OCCN1S(=O)(=O)c1ccccc1 (centres undefined) | 0% | -6% | 6% | -6% | -3%
CN(CC(=O)NCC(c1ccco1)N1CCCCC1)S(=O)(=O)c1ccc(Cl)cc1 (centres undefined) | 0% | 1% | 13µM* | -26% | 15%
Cc1ccc(C2CC(c3cccs3)=NN2C(=O)CSC2=NCCS2)cc1 (centres undefined) | -5% | -1% | 4.5µM* | -40% | -2%
CNc1ncc(C(=O)c2ccc(Cl)c(Cl)c2)s1 | 2% | -5% | 3% | ? | 13%
Cc1ccc(F)cc1NC(=O)Cn1c(C)cc(C)c(C#N)c1=O | 3% | / | 12% | / | /
O=C(Nc1ccccc1)C1C2CCC3C(CCC21)C3(Cl)Cl (centres undefined) | -16% | 6% | 6.3µM* | -53% | -4%
O=C(O)c1ccccc1CSc1nc2ccccc2o1 | 3% | 5% | -17% | 8.9µM* | 3%
Cc1ccc(CN(Cc2ccco2)C(=O)COc2c(C)cc(C)cc2C)cc1 | 3% | / | 2.8µM* | -16% | /
CC(C)C(NS(=O)(=O)c1c(Cl)cccc1Cl)C(=O)OCC(=O)c1c[nH]c2ccccc12 (centres undefined) | -5% | ? | ? | -81% | -28%
NNc1ncnc2c1cnn2-c1ccccc1 | ? | 9% | 10µM* | -66% | 13%
Cc1nc2ccccc2n1Cc1ccc(Cl)cc1 | -1% | -9% | -24% | -18% | 3%
Cc1ccc(NC(=O)c2cc3ccccc3o2)cc1Cl | 0% | -6% | 13µM* | 32% | 7%

From PubChem BioAssay
